Only some compounds are listed: those with a hit (about 27% of all), similar ones and a draw of the others.
Pyk2 oligo antag = Pyk2 (human) oligomerization antagonism; Q14289; 99,000 tested, 0.83% active; AID 1347419; z-score (the deposit names both 25 µM and 10 µM); Q293 cells, Pyk2 FERM NanoBiT luminescence; active compounds read low;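 active means Z-score of -3 or lower, scaled per plate to the spread of control and sample wells; inactive means z-score above -3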;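 further: negative z-score means lost luminescence so less FERM oligomerization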
Target sequence (Q14289 whole entry, looked up): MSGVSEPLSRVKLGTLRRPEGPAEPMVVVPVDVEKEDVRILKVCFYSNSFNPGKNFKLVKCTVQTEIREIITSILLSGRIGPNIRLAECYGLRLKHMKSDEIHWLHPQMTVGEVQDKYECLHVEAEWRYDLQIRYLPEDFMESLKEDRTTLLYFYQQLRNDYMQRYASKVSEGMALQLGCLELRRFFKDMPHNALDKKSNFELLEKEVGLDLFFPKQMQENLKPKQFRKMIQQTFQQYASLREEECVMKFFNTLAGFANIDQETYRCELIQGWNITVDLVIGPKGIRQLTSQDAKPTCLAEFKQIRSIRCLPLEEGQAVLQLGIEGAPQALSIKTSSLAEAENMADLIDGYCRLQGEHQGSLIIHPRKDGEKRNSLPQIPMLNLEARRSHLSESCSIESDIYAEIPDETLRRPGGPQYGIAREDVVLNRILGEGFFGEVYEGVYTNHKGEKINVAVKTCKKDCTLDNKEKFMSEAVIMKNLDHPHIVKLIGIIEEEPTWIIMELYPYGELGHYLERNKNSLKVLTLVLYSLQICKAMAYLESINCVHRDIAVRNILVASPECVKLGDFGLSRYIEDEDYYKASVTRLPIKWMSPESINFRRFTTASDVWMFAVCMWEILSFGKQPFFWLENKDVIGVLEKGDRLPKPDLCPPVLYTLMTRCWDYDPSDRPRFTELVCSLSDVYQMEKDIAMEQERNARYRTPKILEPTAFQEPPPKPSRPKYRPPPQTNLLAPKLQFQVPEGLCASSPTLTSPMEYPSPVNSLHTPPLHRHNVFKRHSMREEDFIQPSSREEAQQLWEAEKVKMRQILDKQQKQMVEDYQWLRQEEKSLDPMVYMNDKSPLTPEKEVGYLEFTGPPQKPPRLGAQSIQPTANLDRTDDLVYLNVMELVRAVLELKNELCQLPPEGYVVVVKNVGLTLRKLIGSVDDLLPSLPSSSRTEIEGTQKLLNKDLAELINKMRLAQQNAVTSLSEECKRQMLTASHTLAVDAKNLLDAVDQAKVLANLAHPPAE
CYP2C19 inh = human CYP2C19 inhibition. CYP2C19 Supersomes, luciferin-H EGE luminescence, 30 min. P33261. inhibition, % at 5 µM. 96,000 tested, 21% active;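 active means CYP2C19 inhibition above a set limit at 5 µM in the primary screen, cut at about 50% in these data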;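 further: plate controls were negative control wells for no effect and 2.5 mM tranylcypromine positive control for full effect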
CYP2C9 activ = increases human cytochrome P450 2C9 activity | recombinant CYP2C9, luciferin-H conversion, luminescence; active compounds read high; factor 1 = untreated enzyme, 0 = blocked | activation factor at 5 µM | 96,000 tested, 1.4% active;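 active means activation factor of 2 or more for CYP2C9 at a 5 µM dose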;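 further: 0 = sulfaphenazole-blocked wells and 1 = vehicle-only wells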
Cav3 T inh = human Cav3.2 channel inhibition, primary screen; Cav3.2-expressing cells, Fluo-4 calcium fluorescence FDSS; active compounds read low; B-score at 10 µM; AID 449739; O95180; 100,000 tested, 4% active;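 active means single-dose well whose peak fluorescence ratio is a statistical outlier from its plate by either plate-standardised score or position-corrected B-score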
CYP2C9 inhib = human CYP2C9 inhibition; P11712; inhibition, % at 5 µM; 96,000 tested, 20% active; CYP2C9 Supersomes, luciferin-H conversion, luminescence; AID 777;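 active means blocking of liver enzyme CYP2C9 beyond about 50% at 5 µM, limit read from the data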
CYP2C19 activ = increases human CYP2C19 enzyme activity. activation factor at 5 µM. P33261. 96,000 tested, under 10 active. recombinant CYP2C19, luciferin-H EGE luminescence; active compounds read high; 0 = fully inhibited enzyme, 1 = untreated enzyme;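 active means activation factor of at least 2 at 5 µM in the primary screen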;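 further: 0 = wells with 2.5 mM tranylcypromine and 1 = vehicle-only wells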
Numbers without * were called inactive.

Results for COc1cc(NS(=O)(=O)c2ccc(NC(=O)COc3ccc(C)cc3)cc2)nc(OC)n1 ?
Pyk2 oligo antag: -0.14; CYP2C19 inh: 25.2; CYP2C9 activ: 0.2; Cav3 T inh: 0.22; CYP2C9 inhib: 81.6*; CYP2C19 activ: 0.7

Results for Cc1cc(C)nc(N2CCCC(C(=O)NC(C)CCc3ccco3)C2)n1 (configuration not stated) ?
Pyk2 oligo antag: 0.49; CYP2C19 inh: 73.9*; CYP2C9 activ: 0.4; Cav3 T inh: -1.69; CYP2C9 inhib: 58.7*; CYP2C19 activ: 0.3

Results for CN1CCN(C(=O)c2ccc(Cl)c(S(=O)(=O)N3CCCCC3)c2)CC1 ?
Pyk2 oligo antag: 2.53; CYP2C19 inh: 24.3; CYP2C9 activ: 0.9; Cav3 T inh: 0.509; CYP2C9 inhib: 10.7; CYP2C19 activ: 0.8

Results for COC(=O)c1cccc(N(C(=O)c2cnccn2)C(C(=O)NC2CCCCC2)c2cn(C)nc2C)c1 (configuration not stated) ?
Pyk2 oligo antag: 1.76; CYP2C19 inh: 3.4; CYP2C9 activ: 1.1; Cav3 T inh: 1.05; CYP2C9 inhib: -8.0; CYP2C19 activ: 1

Results for O=C(Nc1ccncc1)Nc1ccccn1 ?
Pyk2 oligo antag: -0.56; CYP2C19 inh: 91.2*; CYP2C9 activ: 0.3; Cav3 T inh: 1.16; CYP2C9 inhib: 67.7*; CYP2C19 activ: 0.1

Results for O=C(c1ccco1)N1CCN(C(c2ccccc2F)c2nnnn2CC2CCCO2)CC1 (configuration not stated) ?
Pyk2 oligo antag: 3.29; CYP2C19 inh: 23.7; CYP2C9 activ: 0.3; Cav3 T inh: 0.589; CYP2C9 inhib: 70.7*; CYP2C19 activ: 0.8

What do the screens show for `COC(=O)c1ccc(-c2ccco2)n1Cc1nc(-c2ccc(OC)c(OC)c2)oc1C`?
Pyk2 oligo antag: -0.57; CYP2C19 inh: 14.0; CYP2C9 activ: 0.6; Cav3 T inh: -1.62; CYP2C9 inhib: 44.5; CYP2C19 activ: 0.9

Results for O=C(C1CCCN(S(=O)(=O)c2ccccc2)C1)N1CCCc2ccccc21 (configuration not stated) ?
Pyk2 oligo antag: -0.53; Cav3 T inh: -1.14

What do the screens show for `Cc1ccc2[nH]c(=O)c(C3=NN(C(=O)CCC(=O)O)C(c4cccs4)C3)c(-c3ccccc3)c2c1` (configuration not stated)?
Pyk2 oligo antag: 1.03

How did CN(C)C(CNC(=O)c1cccnc1Sc1ccccc1)c1ccco1 (configuration not stated) do in these assays?
Pyk2 oligo antag: 0.75; CYP2C19 inh: 11.8; CYP2C9 activ: 0.9; Cav3 T inh: -0.0439; CYP2C9 inhib: 9.7; CYP2C19 activ: 0.9

What do the screens show for `COc1cc(NS(=O)(=O)c2ccc(NS(=O)(=O)c3ccccc3)cc2)nc(OC)n1`?
Pyk2 oligo antag: -0.06; CYP2C19 inh: 4.9; CYP2C9 activ: 0.2; Cav3 T inh: 0.618; CYP2C9 inhib: 77.8*; CYP2C19 activ: 1

How did O=C(CCc1ccccc1)Nc1ccccc1F do in these assays?
Pyk2 oligo antag: 0.49; CYP2C19 inh: 76.4*; CYP2C9 activ: 0.8; CYP2C9 inhib: 24.7; CYP2C19 activ: 0.2

What do the screens show for `CCOC(=O)CNC(=O)CSc1nnc(Cn2cnc3ccccc32)n1C`?
Pyk2 oligo antag: -0.21; CYP2C19 inh: -10.0; CYP2C9 activ: 1; Cav3 T inh: -0.407; CYP2C9 inhib: -2.8; CYP2C19 activ: 1.1

How did Cc1ccc(S(=O)(=O)N2CCC(C(=O)Nc3ccccc3N3CCCCC3)CC2)cc1 do in these assays?
Pyk2 oligo antag: -1.34; CYP2C19 inh: 79.7*; CYP2C9 activ: 0.1; Cav3 T inh: -3.32; CYP2C9 inhib: 86.8*; CYP2C19 activ: 0.2

What do the screens show for `Cc1cc(NC(=O)CSc2nc3ccccc3c(=O)n2CCCC(=O)NCc2ccco2)n[nH]1`?
Pyk2 oligo antag: -0.05; CYP2C19 inh: 84.0*; CYP2C9 activ: 0.3; Cav3 T inh: 0.659; CYP2C9 inhib: 70.6*; CYP2C19 activ: 0.2

Results for CCCCSc1nc(C)c(CC(=O)O)c(=O)[nH]1 ?
Pyk2 oligo antag: -0.23; CYP2C19 inh: 1.2; CYP2C9 activ: 1; Cav3 T inh: 0.249; CYP2C9 inhib: 4.6; CYP2C19 activ: 1

What do the screens show for `COc1ccc(OC(=O)c2cccnc2)cc1`?
Pyk2 oligo antag: -0.36; CYP2C19 inh: -5.9; CYP2C9 activ: 1.1; Cav3 T inh: 0.12; CYP2C9 inhib: -13.9; CYP2C19 activ: 1.1

How did Nc1c(C(=O)OCC2CCCO2)c2nc3ccccc3nc2n1-c1ccc2c(c1)OCCO2 (configuration not stated) do in these assays?
CYP2C19 inh: 54.0*; CYP2C9 activ: 0.4; Cav3 T inh: -0.0888; CYP2C9 inhib: 58.6*; CYP2C19 activ: 0.5

How did COC(=O)Cc1c(C)c2c(OCc3nn[nH]n3)cc(C)cc2oc1=O do in these assays?
Pyk2 oligo antag: -0.49; CYP2C19 inh: 7.2; CYP2C9 activ: 0.8; Cav3 T inh: 0.664; CYP2C9 inhib: 17.1; CYP2C19 activ: 0.9

Results for O=C(NCC1CCCCC1)c1ccco1 ?
Pyk2 oligo antag: -0.58; CYP2C19 inh: 66.4*; CYP2C9 activ: 0.7; Cav3 T inh: 0.29; CYP2C9 inhib: 29.7; CYP2C19 activ: 0.3

Results for C/C(=N\NC(=O)COc1ccc(C)cc1C(C)C)c1ccc(-n2ccnc2)cc1 ?
Pyk2 oligo antag: 0.07

What do the screens show for `CCOC(=O)C1CCCN(CC(=O)/C=C2/N(C)c3ccccc3C2(C)C)C1` (configuration not stated)?
Pyk2 oligo antag: -0.07; CYP2C19 inh: 63.2*; CYP2C9 activ: 0.8; Cav3 T inh: -0.259; CYP2C9 inhib: 16.8; CYP2C19 activ: 0.4

How did Cc1ccc(S(=O)(=O)NCCC2(C(C)C)CCOC(C)(C)C2)cc1 (configuration not stated) do in these assays?
Pyk2 oligo antag: 0.46; CYP2C19 inh: 21.6; CYP2C9 activ: 1; Cav3 T inh: -0.714; CYP2C9 inhib: 4.6; CYP2C19 activ: 0.8

How did CC(C)CC(c1nnnn1CCc1ccccc1)N1CCN(C(=O)c2ccco2)CC1 (configuration not stated) do in these assays?
Pyk2 oligo antag: 0.26; CYP2C19 inh: 80.1*; CYP2C9 activ: 0; Cav3 T inh: 0.0866; CYP2C9 inhib: 98.5*; CYP2C19 activ: 0.2

What do the screens show for `COCCCn1c(-c2ccc(Cl)cc2)n[nH]c1=S`?
Pyk2 oligo antag: 2.32; CYP2C19 inh: 77.3*; CYP2C9 activ: 0.7; Cav3 T inh: 0.339; CYP2C9 inhib: 34.8; CYP2C19 activ: 0.2

What do the screens show for `Cc1ccc(C)c(N2CCN(C(=O)CCCOc3cc(=O)n(C)c4ccccc34)CC2)c1`?
Pyk2 oligo antag: -1.3; CYP2C19 inh: 94.3*; CYP2C9 activ: 0.1; Cav3 T inh: -3.1; CYP2C9 inhib: 90.3*; CYP2C19 activ: 0.1

Results for O=C(OC(C(=O)NCc1cccs1)c1ccccc1Cl)c1ccco1 (configuration not stated) ?
Pyk2 oligo antag: -0.33; CYP2C19 inh: 88.5*; CYP2C9 activ: 0.1; Cav3 T inh: 0.0811; CYP2C9 inhib: 91.1*; CYP2C19 activ: 0.1

Results for CCC(=O)N1CCc2cc(S(=O)(=O)NCCC(=O)N3CCN(c4ccccn4)CC3)ccc21 ?
Pyk2 oligo antag: 0.45; CYP2C19 inh: -14.7; CYP2C9 activ: 0.9; Cav3 T inh: 1.12; CYP2C9 inhib: 7.6; CYP2C19 activ: 1.1

What do the screens show for `CCOC(=O)C1CCN(C(=O)Cc2cccs2)CC1`?
Pyk2 oligo antag: 0.48; CYP2C19 inh: 58.8*; CYP2C9 activ: 1.1; Cav3 T inh: 0.265; CYP2C9 inhib: -7.6; CYP2C19 activ: 0.4
